# Results taken from PubChem BioAssay (NCI).
# This is part of a sample that, as a whole, favours compounds with a hit. Of some 83,000 tested, about 20% had one in any assay.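 Testing used 96-well plates and a 48-hour single-concentration exposure. Example: -40 means 40% of the starting cells died.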 Active and inactive are the calls of the source. Rule for the calls: active = growth percent below 10; inactive = the rest.
# Tested on: MDA-MB-468 breast
# Assay: NCI-60 one-dose screen, 48 h (100 = growth as untreated, 0 = no growth, -100 = all killed)
# Conditions: 10 µM unless noted
row,Structure (SMILES),growth
1,O=C(c1ccc(Nc2nccc(NCCCCNc3ccnc4cc(Cl)ccc34)n2)cc1)N1CCCCC1,-25.3% (active)
2,COC(=O)/C=C1/SC(=NCc2ccccc2)N(CCc2c[nH]c3ccccc23)C1=O,81.1% (inactive)
3,COc1ccc(-c2nc(SCCC(C)C)nc(Nc3ccc(C(=O)O)cc3)c2C#N)cc1,105% (inactive)
4,N/C(=N/N=C/c1ccccc1)N/N=C\c1ccccc1,-15.7% (active)
5,CCNc1ccc(-c2nc3ccccc3n3cccc23)cc1,2.19% (active)
6,O=C(O)/C=C/c1cn(-c2ccccc2)nc1-c1ccc(F)cc1,104% (inactive)
7,CC1=NN(c2ccccc2Cl)C(=O)/C1=C\c1cn(S(=O)(=O)c2ccc(C)cc2)c2ccccc12,119% (inactive)
8,COC(=O)[C@@H](CCCCNC(=O)[C@]12CCC(C)(C)C[C@@H]1C1=CC[C@@H]3[C@@]4(C)C/C(=C/c5ccco5)C(=O)C(C)(C)[C@@H]4CC[C@@]3(C)[C@]1(C)CC2)NC(=O)[C@]12CCC(C)(C)C[C@@H]1C1=CC[C@@H]3[C@@]4(C)C/C(=C/c5ccco5)C(=O)C(C)(C)[C@@H]4CC[C@@]3(C)[C@]1(C)CC2,109% (inactive)
9,CNC(=O)c1nn(C)c2c1C(C)(C)Cc1cnc(Nc3ccc(N4CCN(C)CC4)cc3)nc1-2,-13.4% (active)
10,Cc1cc(Nc2ncc(Cl)c(Nc3ccccc3S(=O)(=O)C(C)C)n2)c(OC(C)C)cc1C1CCNCC1,-78.1% (active)
11,O=C(CN1C(=O)/C(=C\c2ccc(Cl)cc2)SC1=S)Nc1ncc(Cc2ccc(Cl)cc2)s1,108% (inactive)
